Assay results reported in the supplement of paper PMC13380429.

System: Vero E6 infected with SARS-CoV-2
Experiment: inhibition of SARS-CoV-2 cytopathic effect; higher = more antiviral protection, active = above 15
Details: 48 h

Measured: inhibition of SARS-CoV-2 cytopathic effect

CC(C)(C)C(=O)OCOC(=O)[C@@H]1N2C(=O)[C@@H](NC(=O)[C@H](N)c3ccccc3)[C@H]2SC1(C)C [pivampicillin]
inactive: 1 nM 3.04% | 8.33 nM 3.24% | 100 nM 2.48% | 833.33 nM 0.64% | 10000 nM -3.25%

CC12CC3CC(C)(C1)CC(N)(C3)C2 [memantine]
inactive: 1 nM 0.45% | 8.33 nM 0.23% | 100 nM 1.56% | 833.33 nM 2% | 10000 nM -1.57%

Cn1nnc(-c2ccc(-c3ccc(N4C[C@H](COP(=O)(O)O)OC4=O)cc3F)cn2)n1 [tedizolid-phosphate]
inactive: 1 nM -1.65% | 8.33 nM -1.24% | 100 nM -0.65% | 833.33 nM 1.74% | 10000 nM 1.44%

CC[C@@H](C)CNCC(=O)N1CCc2sccc2[C@@H]1COc1cccc(C)c1
inactive: 1 nM 2.77% | 8.33 nM 3.61% | 100 nM 2.09% | 833.33 nM 1.08% | 10000 nM -6.12%

C#C[C@]1(O)CC[C@H]2[C@@H]3CCC4=Cc5oncc5C[C@]4(C)[C@H]3CC[C@@]21C [danazol]
inactive: 1 nM 2.48% | 8.33 nM -0.9% | 100 nM 1.74% | 833.33 nM 3.55% | 10000 nM 6.39%

C[C@H]1[C@H](C)CC[C@]2(C(=O)O)CC[C@]3(C)C(=CC[C@@H]4[C@@]5(C)C[C@@H](O)[C@H](O)C(C)(C)[C@@H]5CC[C@]43C)[C@H]12 [corosolic-acid]
inactive: 1 nM -3.62% | 8.33 nM -0.43% | 100 nM -0.51% | 833.33 nM -4.03% | 10000 nM -1.21%

O=C1NC(=O)C(c2ccccc2[N+](=O)[O-])=C1Nc1ccc(O)c(Cl)c1
inactive: 1 nM -2.14% | 8.33 nM -1.36% | 100 nM -2.09% | 833.33 nM 1.29% | 10000 nM 6.31%

Cn1cc(-c2ccc(F)c(C(F)(F)F)c2)nc1C1CCN(c2ncnc3[nH]ncc23)CC1
inactive: 1 nM 0.45% | 8.33 nM -0.64% | 100 nM -1.2% | 833.33 nM -2.86% | 10000 nM -3.92%

CCCCNc1ncc2c(-c3ccc(CN4CCN(C)CC4)cc3)cn([C@H]3CC[C@H](O)CC3)c2n1
inactive: 1 nM 1.92% | 8.33 nM 2.77% | 100 nM -0.22% | 833.33 nM -9.69% | 10000 nM 7.04%

O=C(Nc1ccc(Cl)nc1)c1ccc(Cl)cc1
inactive: 1 nM 0.45% | 8.33 nM 1.94% | 100 nM 2.79% | 833.33 nM 0.19% | 10000 nM 0.84%

CC(=O)O[C@]1(C(C)=O)CC[C@H]2[C@@H]3CCC4=CC(=O)CCC4=C3[C@@H](c3ccc(N(C)C)cc3)C[C@@]21C [Ulipristal acetate]
inactive: 1 nM 4.79% | 8.33 nM 2.62% | 100 nM 1.8% | 833.33 nM 7.36% | 10000 nM 12.9%

O=C(O)CCCCC(CCSCc1ccccc1)SCc1ccccc1 (stereo not given)
inactive: 1 nM 1.25% | 8.33 nM 1.84% | 100 nM 3.04% | 833.33 nM 0.34% | 10000 nM -0.88%

COc1cc(C[C@@H](CO)[C@H](CO)Cc2ccc(O)c(OC)c2)ccc1O [secoisolariciresinol-(-)]
inactive: 1 nM 1.65% | 8.33 nM 5.68% | 100 nM 0.9% | 833.33 nM 0.53% | 10000 nM -4.27%

COc1ccc(-c2cc(=O)c3c(O)cc(O)cc3o2)cc1O [diosmetin]
inactive: 1 nM -0.61% | 8.33 nM -0.9% | 100 nM -1.66% | 833.33 nM -3.02% | 10000 nM 2.95%

COc1c(C)cnc(Cn2cc(C#CCC(C)(C)O)c3c(Cl)nc(N)nc32)c1C
inactive: 1 nM 2.11% | 8.33 nM 1.52% | 100 nM -1.98% | 833.33 nM 0.61% | 10000 nM -7.6%

CC(C)(O)CC[C@@H](O)[C@](C)(O)[C@H]1CC[C@@]2(O)C3=CC(=O)[C@@H]4C[C@@H](O)[C@@H](O)C[C@]4(C)[C@H]3CC[C@]12C [20-hydroxyecdysone]
inactive: 1 nM -3.9% | 8.33 nM -2.28% | 100 nM -3.43% | 833.33 nM 0.03% | 10000 nM 1.01%

CCc1cc(O)c(Oc2ccc(C(N)=O)cc2F)cc1F
inactive: 1 nM 0.22% | 8.33 nM -0.22% | 100 nM 0.21% | 833.33 nM -0.53% | 10000 nM -0.97%

COC[C@@H](c1ccc(C(F)(F)F)cc1)N1CCN(C2(C)CCN(C(=O)c3c(C)ncnc3C)CC2)C[C@@H]1C [vicriviroc]
inactive: 1 nM -0.96% | 8.33 nM -0.11% | 100 nM -0.52% | 833.33 nM 0.02% | 10000 nM -0.9%

Cc1ccc(-c2ncn(-c3ccc(Nc4nccc(-c5cccc(N6CCOCC6)c5)n4)cc3)n2)cn1
inactive: 1 nM -4.9% | 8.33 nM -4.6% | 100 nM -3.08% | 833.33 nM -5.23% | 10000 nM -2.89%

COc1ccc2c(c1OC)C(=O)O[C@@H]2[C@H]1c2cc3c(cc2CCN1C)OCO3 [hydrastine-(1R,9S)]
inactive: 1 nM 2.12% | 8.33 nM 0.73% | 100 nM 1.14% | 833.33 nM 1.33% | 10000 nM -0.76%

NC(N)=O [urea]
inactive: 1 nM -3.97% | 8.33 nM -3.63% | 100 nM -2.79% | 833.33 nM -2.47% | 10000 nM -3.31%

CN1CC[C@@H]2CN3CCc4cccc(c43)[C@@H]2C1
inactive: 1 nM -3.24% | 8.33 nM -0.59% | 100 nM 1.77% | 833.33 nM -0.07% | 10000 nM 1.24%

Cc1onc(-c2c(Cl)cccc2Cl)c1C(=O)N[C@@H]1C(=O)N2[C@@H]1SC(C)(C)[C@@H]2C(=O)O [dicloxacillin]
inactive: 1 nM 0.8% | 8.33 nM -0.85% | 100 nM -0.59% | 833.33 nM 1% | 10000 nM 1.51%

CCCCCCCCCCCC(=O)O [lauric-acid]
inactive: 1 nM 0.97% | 8.33 nM 2.75% | 100 nM 0.72% | 833.33 nM -1.45% | 10000 nM -1.99%

C[C@]12CC[C@H]3[C@@H](CCC4=CC(=O)CC[C@@H]43)[C@@H]1CC[C@@H]2O [Nandrolone]
inactive: 1 nM -1.64% | 8.33 nM -1.9% | 100 nM -1.06% | 833.33 nM 1.95% | 10000 nM -0.94%

CC(C)(Sc1cc(C(C)(C)C)c(O)c(C(C)(C)C)c1)Sc1cc(C(C)(C)C)c(O)c(C(C)(C)C)c1 [probucol]
inactive: 1 nM -0.06% | 8.33 nM 2.66% | 100 nM 0.1% | 833.33 nM -0.2% | 10000 nM 1.98%

OCc1ccccc1O[C@@H]1O[C@H](CO)[C@@H](O)[C@H](O)[C@H]1O [salicin]
inactive: 1 nM 0.33% | 8.33 nM 2.34% | 100 nM 1.75% | 833.33 nM 2.27% | 10000 nM 5.91%

C=CCN1C[C@H](C)N([C@H](c2ccc(C(=O)N(CC)CC)cc2)c2cccc(O)c2)C[C@H]1C
inactive: 1 nM 0.51% | 8.33 nM 2.94% | 100 nM -0.07% | 833.33 nM -0.38% | 10000 nM -1.22%

Cc1ccc(NC(=O)C2(c3ccc4c(c3)OC(F)(F)O4)CC2)nc1-c1cccc(C(=O)O)c1 [lumacaftor]
inactive: 1 nM 2.48% | 8.33 nM 0.38% | 100 nM -1.4% | 833.33 nM -0.17% | 10000 nM 1.24%

CCN(CCCc1ccccc1)CCCc1ccccc1 [alverine]
inactive: 1 nM -0.33% | 8.33 nM 1.03% | 100 nM -0.23% | 833.33 nM -0.58% | 10000 nM -0.57%

C[C@@H]1C/C=C/C=C/C=C/C=C/[C@H](O[C@@H]2O[C@H](C)[C@@H](O)[C@H](N)[C@@H]2O)C[C@@H]2O[C@](O)(C[C@@H](O)C[C@H]3O[C@@H]3/C=C/C(=O)O1)C[C@H](O)[C@H]2C(=O)O [natamycin]
inactive: 1 nM 2.57% | 8.33 nM -0.49% | 100 nM -2.28% | 833.33 nM -6.12% | 10000 nM -4.75%

CCNC1(C(N)=O)CCN(c2ncnc3c2nc(-c2ccccc2Cl)n3-c2ccc(Cl)cc2)CC1
inactive: 1 nM -2.1% | 8.33 nM 0.22% | 100 nM 1.6% | 833.33 nM 7.17% | 10000 nM -0.26%

CC(C)OC(=O)C(C)(C)Oc1ccc(C(=O)c2ccc(Cl)cc2)cc1 [fenofibrate]
inactive: 1 nM 4.02% | 8.33 nM 5.16% | 100 nM 3.28% | 833.33 nM -0.31% | 10000 nM 0.82%

O=C(C(c1ccccc1)c1ccccc1)N1CCN(CC(O)COc2cccc3ncccc23)CC1 (stereo not given) [dofequidar]
inactive: 1 nM -0.98% | 8.33 nM 4.84% | 100 nM -1.1% | 833.33 nM -0.87% | 10000 nM 1.44%

CCCCCOc1ccc(-c2cc(-c3ccc(C(=O)N[C@H]4C[C@@H](O)[C@@H](O)NC(=O)[C@@H]5[C@@H](O)[C@@H](C)CN5C(=O)[C@H]([C@H](O)CC(N)=O)NC(=O)[C@H]([C@H](O)[C@@H](O)c5ccc(O)c(OS(=O)(=O)O)c5)NC(=O)[C@@H]5C[C@@H](O)CN5C(=O)[C@H]([C@@H](C)O)NC4=O)cc3)no2)cc1 [micafungin]
inactive: 1 nM -6.42% | 8.33 nM -5.65% | 100 nM -5.9% | 833.33 nM -3.13% | 10000 nM 4.81%

Nc1cc(Cl)c(N=C2NCCN2)c(Cl)c1 [apraclonidine]
inactive: 1 nM -2.77% | 8.33 nM 1.32% | 100 nM -1.3% | 833.33 nM -1.26% | 10000 nM -0.76%
